Measurements reported in the supplement of paper PMC6555819.

test system: PPARg DBDmut IVT, anti-PPARg (DBD mutation: PPARg1 K132A/R137A, NR concentration 270 nM); assay: PBM binding z-score (relative to random genomic background probes); higher = stronger binding; sequences stand for … in GC…GCGATTGACAGCGTAGAATGAAGG
Method in brief: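 Probes were double-stranded and carried 34-nt variable regions with direct-repeat seeds, single-nucleotide variants, half-site ablations and random human genomic background sequences, printed on custom Agilent 4×180K protein-binding microarrays. Arrays were incubated 1 h with ligand-free nuclear receptor dimers in PBS pH 7.4, 2% milk, 0.02% Triton X-100, 1 mM DTT, 0.2 mg/mL BSA and 0.4 mg/ml salmon testes DNA. Antibodies against each partner (one per run) detected binding, and scanned fluorescence was regression-normalized. Binding z-scores use the random background probes as reference.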

| Sequence | PBM binding z-score |
| --- | --- |
| CTCCAAAGGTCGTGCTCAGGTGAGTATACCAAAC | -0.509 |
| TAGCCAAGGTCATGGGCCAGTATACCACGCGAAC | 1.48 |
| CGAACTACGTCAGAACAGGACAGTGAAGGATGAT | 0.733 |
| ATATGTTGGTTATCGGGTCATTCAGTTTGCGCAT | 2.49 |
| ACAGACAGGTTATGAAGGTAACTCAGGCTATCAT | 0.581 |
| CCGACTGGGGCAGAAAGGATACCATACCATCCGG | -1.57 |
| TCACGGAGGACACGAAAGGTCAGAGCTCGACATC | -0.261 |
| TGTCAAAGTTCAAAGGCAACGTAAGTATCCACAC | 1.83 |
| CCTCGCAGGCCAATCTGGGTCACTCAAGGCTTGA | -1.36 |
| GCGACTGGGGCATCAGCAGGTTACCATTACTTAA | -0.712 |
| TAGCCTAGGTCATGGGCCAGTATCCCACGCGAAC | -0.233 |
| TCATATAGGTAAAAGGTGAAATTCGGTGTGGTAA | 1.94 |
| CCTATTAGATGACCATAAGGGCAACCGAAGCTCG | -0.21 |
| AGAACGAGGGCACGCTGAGTTGGTAGCAGAGTAG | -0.628 |
| AGCACGAGGGCAATGAGTTGATAGCACGGGTGGC | -0.486 |
| CCGACTGGGGCATAAAGTTACCATAAGCCAGCCC | -1.06 |
| CGAACTAGGTCATCCAGGACAGTAAATACATTGA | 3.62 |
| ATCTCTAGGTGAAGATAGTTCAGTGAATGCAAAT | 1.5 |
| ACTATTAGTTGACTTGGGGCAACCGATACGACGC | 1.45 |
| TAGCTTAGGTCATTGGGCCAGTATAGTACGCATC | 0.108 |

| Sequence | PBM binding z-score |
| --- | --- |
| AGAATGCGGTTATTAAGATCAGGGAATTGCGGTC | -0.574 |
| TCTTGTAGATAAGCAGGTTAAGAAAGCTGGCCAA | -0.186 |
| GCATATAGGTAATACAAGGTGAAAGTTCGATTGT | 1.17 |
| GATACAGGGTCAAGGCCAGACTACGCGTATTGAT | 0.461 |
| TCGGCTAGGTCAGTTGGTCAGCTAACGAGCTGCC | -0.778 |
| AGTAAAAGTTCAGGACGAGGTAACGTAAAGCACG | 1.31 |
| AGAACGAGGGCAATGAGTTGATAACACGGGTGGC | 0.293 |
| TGAATGAGGTTATAAGCTCAGGGAACGTTGCAAA | 0.543 |
| TCTATTAGTTGATTAGGGCATCCGAAACAGCGGA | 0.919 |
| ATATGTAGGTTAAGGGTAATTCAGGTTGGTTCGC | 1.87 |
| CAAACTAGGTCACAGAGGTCAAATTCCGTGCGTA | 3.55 |
| CGAACGAGGGCATGAGTGGATAGCAAATGCCGAT | -0.831 |
| CCGAGTAGGTTATGGGGCATTCCGGCAACGGTGA | -0.0547 |
| CGTCCCAGGTCATAGGAGGTCAGTGAAGACAGAT | 0.281 |
| TTACCAAGTTGAAGGTCGTTGATCCCTCTGTAGA | -0.391 |
| GCACCAAGGTGAATAGGTCGTTGATGAGTAGGCG | -0.894 |
| ATCGAAAGGTCGTGAGGTGAGTAGACAGAAAGGC | 0.706 |
| CGAACTAGGTGATCCAGGACAGTGAATACATTGA | 0.847 |
| TCTTGTAGATTAACAGGAGGTTAAGAAAGATCGA | 0.403 |
| AGAATGAGGTTATTAATATCAGGGAATTGCGGTC | 0.456 |
